Measured values published in ChEMBL document CHEMBL1961873, “Compounds: GSK PKIS; Assays: Nanosyn kinase panel” (2012).
Several values for one entry are separate records, joined by “and”; a condition that tells them apart may be missing. Equal values may be shown once.

Tests used:
[1] = molecular target: Tyrosine-protein kinase SYK (Homo sapiens) (UniProt P43405); conditions: at 1 µM
[2] = molecular target: T1, Tyrosine-protein kinase Tec (Homo sapiens) (UniProt P42680); conditions: at 0.1 µM
T1 sequence (whole entry): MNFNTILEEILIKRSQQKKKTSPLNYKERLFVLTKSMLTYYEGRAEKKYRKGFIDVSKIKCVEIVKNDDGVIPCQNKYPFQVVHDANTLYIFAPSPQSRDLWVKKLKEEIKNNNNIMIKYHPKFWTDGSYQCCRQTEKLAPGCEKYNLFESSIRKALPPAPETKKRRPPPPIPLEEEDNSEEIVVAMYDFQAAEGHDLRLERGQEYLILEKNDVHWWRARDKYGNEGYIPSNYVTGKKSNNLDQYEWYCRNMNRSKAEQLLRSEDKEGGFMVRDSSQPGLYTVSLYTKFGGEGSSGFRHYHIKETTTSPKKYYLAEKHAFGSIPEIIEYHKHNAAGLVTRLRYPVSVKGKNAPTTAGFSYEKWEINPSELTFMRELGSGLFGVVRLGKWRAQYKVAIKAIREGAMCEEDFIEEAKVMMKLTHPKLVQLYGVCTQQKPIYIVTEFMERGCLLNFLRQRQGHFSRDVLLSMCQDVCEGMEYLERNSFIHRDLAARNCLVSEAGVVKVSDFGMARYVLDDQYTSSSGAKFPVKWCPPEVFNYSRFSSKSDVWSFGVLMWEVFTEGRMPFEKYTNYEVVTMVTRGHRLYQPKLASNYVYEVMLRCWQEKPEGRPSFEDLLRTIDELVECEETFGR

[3] = molecular target: T1, Tyrosine-protein kinase Tec (Homo sapiens); conditions: at 1 µM
[4] = molecular target: Angiopoietin-1 receptor (Homo sapiens) (UniProt Q02763); conditions: at 0.1 µM
Sequence of Angiopoietin-1 receptor (Homo sapiens) (Q02763 whole entry): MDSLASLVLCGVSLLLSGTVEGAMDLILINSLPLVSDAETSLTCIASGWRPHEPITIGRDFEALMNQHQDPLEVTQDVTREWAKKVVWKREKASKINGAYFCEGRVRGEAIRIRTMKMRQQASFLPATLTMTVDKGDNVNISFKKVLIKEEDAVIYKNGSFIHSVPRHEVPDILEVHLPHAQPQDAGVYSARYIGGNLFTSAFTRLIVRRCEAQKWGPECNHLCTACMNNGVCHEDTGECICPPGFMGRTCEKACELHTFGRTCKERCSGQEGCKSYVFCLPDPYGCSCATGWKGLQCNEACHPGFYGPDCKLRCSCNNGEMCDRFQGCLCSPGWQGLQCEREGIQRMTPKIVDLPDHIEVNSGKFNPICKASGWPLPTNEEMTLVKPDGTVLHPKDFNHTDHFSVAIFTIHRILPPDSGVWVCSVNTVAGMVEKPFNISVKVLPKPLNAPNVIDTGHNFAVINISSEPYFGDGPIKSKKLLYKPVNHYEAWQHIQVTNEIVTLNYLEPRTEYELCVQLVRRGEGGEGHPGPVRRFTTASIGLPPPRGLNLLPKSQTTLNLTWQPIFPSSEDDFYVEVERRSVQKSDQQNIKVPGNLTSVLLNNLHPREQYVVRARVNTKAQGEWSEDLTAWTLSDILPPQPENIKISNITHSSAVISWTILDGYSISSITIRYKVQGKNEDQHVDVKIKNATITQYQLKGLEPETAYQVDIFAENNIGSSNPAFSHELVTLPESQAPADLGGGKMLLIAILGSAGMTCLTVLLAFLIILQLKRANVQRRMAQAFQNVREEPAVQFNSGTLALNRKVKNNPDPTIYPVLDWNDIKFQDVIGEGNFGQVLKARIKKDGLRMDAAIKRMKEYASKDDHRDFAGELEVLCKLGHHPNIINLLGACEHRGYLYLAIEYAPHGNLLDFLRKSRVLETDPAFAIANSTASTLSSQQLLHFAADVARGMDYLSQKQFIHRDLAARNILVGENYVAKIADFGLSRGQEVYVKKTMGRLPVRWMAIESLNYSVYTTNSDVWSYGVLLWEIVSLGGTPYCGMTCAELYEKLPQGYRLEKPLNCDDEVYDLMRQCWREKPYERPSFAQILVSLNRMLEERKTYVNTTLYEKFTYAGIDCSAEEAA

[5] = molecular target: Angiopoietin-1 receptor (Homo sapiens) (UniProt Q02763); conditions: at 1 µM
[6] = molecular target: T2, Non-receptor tyrosine-protein kinase TNK1 (Homo sapiens) (UniProt Q13470); conditions: at 0.1 µM
T2 sequence (whole entry): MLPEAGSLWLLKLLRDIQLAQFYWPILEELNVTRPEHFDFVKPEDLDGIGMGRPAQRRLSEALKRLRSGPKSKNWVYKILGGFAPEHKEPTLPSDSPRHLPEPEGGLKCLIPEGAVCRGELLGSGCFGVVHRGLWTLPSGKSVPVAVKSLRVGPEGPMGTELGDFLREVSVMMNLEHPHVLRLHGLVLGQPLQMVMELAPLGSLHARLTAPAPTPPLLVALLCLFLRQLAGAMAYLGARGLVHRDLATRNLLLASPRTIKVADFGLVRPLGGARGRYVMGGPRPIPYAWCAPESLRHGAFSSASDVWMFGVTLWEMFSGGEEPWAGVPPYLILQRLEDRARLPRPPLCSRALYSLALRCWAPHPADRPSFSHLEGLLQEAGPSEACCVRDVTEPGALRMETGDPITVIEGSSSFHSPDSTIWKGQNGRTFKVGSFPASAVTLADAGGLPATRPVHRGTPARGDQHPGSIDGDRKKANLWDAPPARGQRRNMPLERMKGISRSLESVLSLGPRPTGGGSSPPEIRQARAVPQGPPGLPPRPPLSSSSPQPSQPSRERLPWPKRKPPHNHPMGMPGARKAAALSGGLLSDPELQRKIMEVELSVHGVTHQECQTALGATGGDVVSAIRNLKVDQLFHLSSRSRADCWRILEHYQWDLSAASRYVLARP

[7] = molecular target: T2, Non-receptor tyrosine-protein kinase TNK1 (Homo sapiens); conditions: at 1 µM
[8] = molecular target: Activated CDC42 kinase 1 (Homo sapiens) (UniProt Q07912); conditions: at 0.1 µM
Sequence of Activated CDC42 kinase 1 (Homo sapiens) (Q07912 whole entry, looked up): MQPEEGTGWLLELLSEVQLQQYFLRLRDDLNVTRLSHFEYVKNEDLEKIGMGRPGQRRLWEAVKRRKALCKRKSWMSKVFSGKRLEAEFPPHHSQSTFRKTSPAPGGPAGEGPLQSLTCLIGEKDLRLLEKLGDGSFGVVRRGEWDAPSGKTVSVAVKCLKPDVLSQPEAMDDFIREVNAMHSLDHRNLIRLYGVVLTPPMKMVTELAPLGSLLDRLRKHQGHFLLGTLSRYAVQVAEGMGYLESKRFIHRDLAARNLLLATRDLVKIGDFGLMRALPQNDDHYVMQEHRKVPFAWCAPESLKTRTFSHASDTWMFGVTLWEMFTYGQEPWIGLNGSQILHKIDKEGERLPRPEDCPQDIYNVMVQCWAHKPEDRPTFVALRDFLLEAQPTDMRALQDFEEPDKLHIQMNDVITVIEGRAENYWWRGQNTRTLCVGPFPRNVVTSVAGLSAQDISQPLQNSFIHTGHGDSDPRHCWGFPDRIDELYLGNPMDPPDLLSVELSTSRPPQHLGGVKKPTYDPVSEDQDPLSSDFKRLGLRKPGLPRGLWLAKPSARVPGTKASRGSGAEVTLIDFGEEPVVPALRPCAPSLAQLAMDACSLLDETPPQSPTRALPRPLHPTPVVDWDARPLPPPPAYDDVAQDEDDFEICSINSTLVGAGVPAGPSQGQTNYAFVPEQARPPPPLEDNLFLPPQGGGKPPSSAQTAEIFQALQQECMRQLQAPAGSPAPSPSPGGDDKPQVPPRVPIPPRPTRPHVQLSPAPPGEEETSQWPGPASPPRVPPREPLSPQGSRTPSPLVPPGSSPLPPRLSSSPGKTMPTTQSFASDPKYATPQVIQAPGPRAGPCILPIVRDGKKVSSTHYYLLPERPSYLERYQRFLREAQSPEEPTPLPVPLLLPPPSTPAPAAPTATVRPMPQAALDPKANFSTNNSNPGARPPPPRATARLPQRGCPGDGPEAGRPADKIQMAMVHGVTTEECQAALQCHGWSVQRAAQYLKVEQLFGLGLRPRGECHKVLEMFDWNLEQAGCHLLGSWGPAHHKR

[9] = molecular target: Activated CDC42 kinase 1 (Homo sapiens) (UniProt Q07912); conditions: at 1 µM
[10] = molecular target: High affinity nerve growth factor receptor (Homo sapiens) (UniProt P04629); conditions: at 0.1 µM;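 further: each value is a mean of replicate percent inhibition readings against TRKA kinase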
Sequence of High affinity nerve growth factor receptor (Homo sapiens) (P04629 33-796 limits assumed): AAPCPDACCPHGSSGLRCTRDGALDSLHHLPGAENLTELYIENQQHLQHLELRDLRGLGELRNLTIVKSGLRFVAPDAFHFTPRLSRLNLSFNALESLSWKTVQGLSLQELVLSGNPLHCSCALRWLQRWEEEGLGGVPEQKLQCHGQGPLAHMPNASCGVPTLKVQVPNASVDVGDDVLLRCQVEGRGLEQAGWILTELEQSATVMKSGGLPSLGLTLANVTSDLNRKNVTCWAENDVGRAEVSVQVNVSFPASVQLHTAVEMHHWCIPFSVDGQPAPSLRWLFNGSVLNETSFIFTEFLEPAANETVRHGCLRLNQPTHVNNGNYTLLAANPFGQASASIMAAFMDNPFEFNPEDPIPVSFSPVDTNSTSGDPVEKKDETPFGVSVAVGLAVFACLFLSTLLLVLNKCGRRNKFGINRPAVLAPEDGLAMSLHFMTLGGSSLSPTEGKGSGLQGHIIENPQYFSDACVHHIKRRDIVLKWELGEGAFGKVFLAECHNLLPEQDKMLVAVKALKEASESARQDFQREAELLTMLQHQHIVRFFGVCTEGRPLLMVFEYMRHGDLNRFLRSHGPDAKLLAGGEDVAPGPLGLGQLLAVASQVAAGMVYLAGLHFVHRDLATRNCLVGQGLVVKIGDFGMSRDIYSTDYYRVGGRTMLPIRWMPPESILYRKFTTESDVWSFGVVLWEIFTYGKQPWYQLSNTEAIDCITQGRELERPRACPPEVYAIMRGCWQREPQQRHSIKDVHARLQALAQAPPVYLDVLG

Row | Structure (SMILES) | inhibition [1] | inhibition [2] | inhibition [3] | inhibition [4] | inhibition [5] | inhibition [6] | inhibition [7] | inhibition [8] | inhibition [9] | inhibition [10]
1 | COc1cc(N2CCN(C(C)C)CC2)ccc1Nc1nc(Nc2cccc3ncccc23)c2cc[nH]c2n1 | -0.52% | 0.93% | -0.14% | 3.15% | 7.32% | 0.11% | 22.3% | 1.12% | 13.2% | 1.86%
2 | COc1ccccc1-c1cc(/C=C2\C(=O)Nc3ncc(Br)cc32)cc(Br)c1O | -0.96% | 4.41% | 10.3% | 4.42% | 6.14% | 40.2% | 80.4% | 1.04% | 0.66% | 9.43%
3 | CS(=O)(=O)CCNCc1ccc(-c2ccc3ncnc(Nc4ccc(OCc5cccc(C(F)(F)F)c5)cc4)c3c2)o1 | -0.03% | 6.62% | 4.52% | 3.37% | 4.84% | 0.64% | 5.33% | 0.49% | 0.96% | 2.16%
4 | Cc1cc(O)cc(C)c1/C=C/c1cncc(C(N)=O)c1 | 0.5% | 5.81% | 32.2% | 2.45% | 5.29% | 4.23% | 14.4% | 1.58% | 6.06% | 4.13%
5 | CC1=C(C(=O)Nc2ccc3[nH]ncc3c2)C(c2ccc(F)cc2)N=C(c2ccc(C(F)(F)F)nc2)N1 (stereo not given) | 0.81% | 3.03% | 7.4% | 2.65% | 2.49% | 1.86% | 7.12% | 1.17% | 1.16% | 4.01%
6 | COc1cc(Nc2ncc(-c3ccccc3)o2)cc(OC)c1 | -7.57% | 2.12% | 7.94% | 3.94% | 7.85% | 2.49% | 31.1% | 1.44% | 3.07% | 3.5%
7 | NS(=O)(=O)c1cccc(N/C=C2\C(=O)Nc3ccccc32)c1 | -1.66% | 4.94% | 7.41% | 4.12% | 8.33% | 3.06% | 5.85% | 0.36% | 1.26% | 4.69%
8 | CN(C)CCNC(=O)Nc1ccc(N(C)c2ccnc(Nc3ccc(CS(C)(=O)=O)cc3)n2)cc1 | -4.22% | 5.73% | 14.7% | 2.91% | 12.6% | 12.7% | 47.1% | 1.49% | 4.15% | 1.76%
9 | NS(=O)(=O)c1ccc(N/N=C2\C(=O)Nc3ccc(C(=O)NCc4ccncc4)cc32)cc1 | -2.54% | 3.82% | 7.13% | -0.94% | 1.16% | 3.58% | 17.5% | 0.57% | 2.58% | 4.11%
10 | CC1(C)CC(n2cnc(-c3ccc(F)cc3)c2-c2ccnc(N)n2)CC(C)(C)N1 | 0.92% | 1.41% | -0.41% | 1.61% | 3.96% | -0.43% | -1.61% | -0.24% | 0.43% | 6.46%
11 | Nc1nccc(-c2c(-c3ccc(F)cc3)ncn2C2CCNCC2)n1 | -2.74% and 1.45% | -2.4% and 0.94% | -2.93% and 2.08% | -0.35% and 2.75% | 1.51% and 1.25% | -6.18% and -1.13% | -2.86% and -0.41% | -1.87% and 0.84% | -2.1% and 1.2% | -1.68% and 4.53%
12 | COc1ccc(-c2nn3ncccc3c2-c2ccnc(Nc3ccc(F)c(F)c3)n2)cc1 | -2.02% | 6.05% | 7.67% | 3.17% | 7.31% | 4.48% | 9.68% | 1.57% | 4.87% | 1.54%
13 | Cn1c(-c2nonc2N)nc2cnccc21 | 0.59% | 4.08% | 3.99% | 1.46% | 2.07% | 1.08% | 0.76% | 0.75% | 0.19% | 1.03%
14 | Cc1c2ccc(N(C)c3ccnc(Nc4cccc(S(N)(=O)=O)c4)n3)cc2nn1C | -6.33% | 13.8% | 50.2% | 12.4% | 53% | 16.6% | 60.1% | 1.67% | 4.21% | 4.18%
15 | O=C(Nc1n[nH]c2nnc(-c3cccnc3)cc12)C1CC1 | 0.88% | 0.17% | 3.48% | 1.38% | 1.88% | -1.13% | 0.09% | 0.32% | 1.68% | 0.12%
16 | O=C(O[C@H]1CN[C@H](C#Cc2cc3ncnc(Nc4ccc5c(cnn5Cc5ccccc5)c4)c3s2)C1)N1CCOCC1 | 0.67% | 2.33% | 2.89% | 0.41% | 5.18% | 0.45% | 9.52% | -0.92% | -1.03% | -1.24%
17 | CN1CCC(C(=O)Nc2n[nH]c3nc(-c4ccc(O)cc4)c(Br)cc23)CC1 | -0.04% and 0.42% | -1.21% and 2.96% | 1.24% and 2.96% | 3.01% and 5.98% | 7.84% and 7.69% | 3.57% and 0.52% | 6.51% and 6.06% | 0.92% and 0.24% | 1.76% and 1.56% | 1.13% and 2.68%
18 | CN1CCC(n2cnc(-c3ccc(F)cc3)c2-c2ccnc(NCCO)n2)CC1 | -1.12% | 6.05% | 5.09% | 1.8% | 3.36% | 4.89% | 10.8% | 1.7% | 2.83% | 2.11%
19 | Fc1ccc(Nc2nccc(-c3c(-c4ccc(C(F)(F)F)cc4)nn4ncccc34)n2)cc1F | -0.68% | 4.32% | 6.72% | 1.72% | 1.95% | 3.85% | -0.46% | 1.2% | 0.83% | 2.39%
20 | COc1cccc(Nc2nccc(-c3cnn4ncccc34)n2)c1 | 34.2% | 4.27% | 25.1% | 5.94% | 21.3% | 15.3% | 65.9% | 1.79% | 21.7% | 4.75%
21 | COc1ccc(Nc2ncc(-c3ccccc3)o2)cc1OC | 0.42% | 2.91% | 9.41% | 2.1% | 8.87% | 5.16% | 26.8% | -0.28% | 2.05% | -1.61%
22 | COC(=O)Nc1nc2cc(Oc3ccc(NC(=O)Nc4ccccc4)cc3)ccc2[nH]1 | 0.09% | 1.83% | 1.84% | 5.37% | 9.24% | 2.64% | 4.12% | 0.69% | 1.18% | 2.62%
23 | Cc1cc(O)cc(C)c1/C=C/c1cncc(C(=O)OC(C)(C)C)c1 | 0.64% | 5.96% | 30.2% | 2.09% | 3.67% | 2.08% | 15.7% | 1.33% | 4.9% | 3.36%
24 | CCCNc1cccc(-n2ncc3c(N/N=C/c4ccncc4)ncnc32)c1 | -2.86% | 2.52% | 7.76% | 8.93% | 36.2% | 9.78% | 48% | 0.38% | 3.51% | -0.62%
